The values that follow come from the supplement of paper PMC7156485.

Unmarked numbers belong to inactive results.
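Note: TDF is a line of transformed human dermal fibroblasts of mesenchymal origin.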

For this assay, the system named is TDF. As to the kind of experiment: H1.0 immunofluorescence intensity relative to DMSO (% of DMSO); higher = stronger H1.0 induction, active = 120 or more. The conditions noted are these: concentration: 10 µM; 24 h. In a few lines: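 HCC1569 and TDF cells (800 per well, 384-well plates, RPMI with 10% FBS) were treated with compounds at 10 µM for 24 h at 37 °C, in triplicate. Cells were fixed in 3.7% formaldehyde and stained with a rabbit anti-H1.0 antibody, an AlexaFluor 647 secondary and DAPI; six fields per well were imaged at ×10. H1.0 nuclear intensity or cell number is expressed as percent of the plate DMSO control, taking the median of replicates. HCC1569 values were smoothed for positional effects.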
On to `C[Se]CCC(N)C(=O)O` (stereo not given) [Selenomethionine], for which the H1.0 immunofluorescence intensity was 104.
As for `Cc1c(C)c2c(c(C)c1O)CCC(C)(C(=O)O)O2` (stereo not given) [Trolox], the figure is 94.4; as for `COc1ccc(C=Cc2cc(OC)cc(=O)o2)cc1` [Yangonin], 104; as for `CC(C)NCC(O)COc1ccc(CCOCC2CC2)cc1.Cl` (stereo not given) [Betaxolol hydrochloride], 95.4.
As for `CC1(C)CC=C(c2cnc3ccccc3c2)c2cc(C(=O)Nc3ccc(C(=O)O)cc3)ccc21`, the figure is 97.3; as for `CNCCC(Oc1ccc(C(F)(F)F)cc1)c1ccccc1` (stereo not given) [Fluoxetine], 100; as for `Cc1ccc(S(=O)(=O)NC(=O)NN2CCCCCC2)cc1` [Tolazamide], 93.2.
With `CC(CCc1ccc(O)cc1)NCCc1ccc(O)c(O)c1.Cl` (stereo not given) [Dobutamine hydrochloride], the H1.0 immunofluorescence intensity was 85.4.
As for `COc1ccnc(CS(=O)c2nc3ccc(OC(F)F)cc3[nH]2)c1OC` (stereo not given) [Pantoprazole], the figure is 102; as for `COc1cccc(/C=N/CC/N=C/c2cccc(OC)c2[O-])c1[O-].[Cl-].[Mn+2]`, 99.4.
Next, `O=C(CCNNC(=O)c1ccncc1)NCc1ccccc1` [Nialamide]: 92.2; `CN(Cc1ccc(C(C)(C)C)cc1)Cc1cccc2ccccc12` [Butenafine]: 104.
As to `O=Nc1ccc2oc(=O)ccc2c1` [6-Nitroso-1,2-benzopyrone], the H1.0 immunofluorescence intensity was 92.2.
Consider `CN(C)c1ccc(C2Nc3ccc4ccccc4c3C3=C2C(=O)CC(C)(C)C3)cc1Br` (stereo not given), for which the H1.0 immunofluorescence intensity was 113.
Next, `Cc1scc2c1N(C(=O)CN1CCN(C)CC1)c1ccccc1NC2=O.Cl.Cl` [Telenzepine.2HCl]: 96.6.
Regarding `CC1C(=O)N=C2Nc3cccc(Cl)c3CN21` (stereo not given) [Quazinone], the H1.0 immunofluorescence intensity was 94.9.
As to `CC(=O)c1ccc(NC2=C(Cl)C(=O)c3ccccc3C2=O)cc1` [2-(4-acetylanilino)-3-chloronaphthoquinone], the H1.0 immunofluorescence intensity was 150 (active).
Next, `N#Cc1cc2nc([O-])c([O-])nc2cc1[N+](=O)[O-].[Na+].[Na+]` [CNQX disodium]: 94.1; `Cl.O=C(CCCN1CCC(O)(c2cccc(C(F)(F)F)c2)CC1)c1ccc(F)cc1` [Trifluperidol hydrochloride]: 98.4.
Next, `CCCC(=O)NCCc1c2n(c3ccc(OC)cc13)CCCc1ccccc1-2`: 84.7.
Next, `O=C(C=CC=Cc1ccc2c(c1)OCO2)N1CCCCC1` [Piperine]: 96.8.
Regarding `CN(C)c1ccc(O)c2c1CC1CC3C(N(C)C)C(=O)C(C(N)=O)=C(O)C3(O)C(=O)C1=C2O` (stereo not given) [Minocycline], the H1.0 immunofluorescence intensity was 110.
Take `COc1cc2c(c(OC)c1OC)-c1ccc(OC)c(=O)cc1C(NC=O)CC2` (stereo not given) [N-Formyl-Deacetylcolchicine]: the H1.0 immunofluorescence intensity was 91.7.
As for `CCCCC=CCCCCCCCC(=O)O` [9(Z)-Tetradecenoic acid], the figure is 104.
As for `CC(C)CC(NC(=O)C(Cc1c[nH]c2ccccc12)NC(=O)C(Cc1ccc(O)cc1)NC(=O)C(CO)NC(=O)C(Cc1c[nH]c2ccccc12)NC(=O)C(Cc1cnc[nH]1)NC(=O)C1CCC(=O)N1)C(=O)NC(CCCN=C(N)N)C(=O)N1CCCC1C(=O)NCC(N)=O` (stereo not given) [Triptorelin], the figure is 97.7; as for `CC1(NC2=NS(=O)(=O)c3sc(Cl)cc3N2)CC1`, 96.1.
Consider `NCCCC(O)(P(=O)([O-])O)P(=O)(O)O` [Alendronate], for which the H1.0 immunofluorescence intensity is 94.3.
Next, `CNCCC(Oc1ccc(C(F)(F)F)cc1)c1ccccc1.Cl` (stereo not drawn) [S-(+)-Fluoxetine hydrochloride]: 107; `Clc1ccc(C(Cn2ccnc2)OCc2csc3c(Cl)cccc23)c(Cl)c1.O=[N+]([O-])O` (stereo not given): 96.8.
`Cc1ccc([N+](=O)[O-])cc1S(=O)(=O)N(C)N=Cc1cnc2ccc(Br)cn12`: the H1.0 immunofluorescence intensity is 111.
Next, `COc1ccc2cc(C(C)C(=O)O)ccc2c1` (stereo not given) [Naproxen]: 98.1; `Nc1sc2c(c1C(=O)c1ccc(Cl)cc1)CCCC2`: 95; `CCCCNc1ccc(C(=O)OCCN(C)C)cc1.Cl` [Tetracaine hydrochloride]: 102.
`CN1C2CCCC1CC(NC(=O)c1nn(C)c3ccccc13)C2` (stereo not given) [Granisetron]: the H1.0 immunofluorescence intensity is 104.
Next, `CC(C)(C)c1ccc(C(O)CCCN2CCC(C(O)(c3ccccc3)c3ccccc3)CC2)cc1` (stereo not given) [Terfenadine]: 107; `CCN(Cc1ccncc1)C(=O)C(CO)c1ccccc1` (stereo not given) [Tropicamide]: 98.4.
As for `Cl.c1ccc(CN2CCC3(CCCc4ccccc43)CC2)cc1` [L-687,384 hydrochloride], the figure is 93.7.
Next, `CC(C)(C)n1nc(-c2ccc(Cl)cc2)c2c(N)ncnc21`: 99.8; `CCCCCCCCCCCCCCCC(=O)OCC(COP(=O)(O)O)OC(=O)CCCCCCCCCCCCCCC` (stereo not given) [Dipalmitoylphosphatidic acid]: 89.8.
Regarding `CN(C)CCC(c1ccc(Cl)cc1)c1ccccn1.O=C(O)C=CC(=O)O` (single isomer, unassigned; (+)) [(+)-Chlorpheniramine maleate], the H1.0 immunofluorescence intensity is 99.2.
